Laboratory results from PubChem BioAssay.
Records with an inconclusive call do not appear. Active and inactive are the calls of the source. Unless noted, the limit is not given here; nearly all actives have IC50 up to about 30 µM.

Assay: growth inhibition of DIPG cells – cell-based, MIPE5.0 library, qHTS (AID 1347068);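 as to IC50: cells exposed to compound for 48 hours before viability readout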
Settings: SU-DIPG-XXV viability

Row | Compound | outcome | IC50
1 | CN1C(=O)N(c2cc(Cl)cc(Cl)c2)C(=O)[C@]12CN(Cc1cc(C(=O)O)cs1)C[C@H]2c1ccc(C#N)cc1 | inactive | –
2 | CCS(=O)(=O)N1CCC(C(C)n2c(C)c(C(=O)NCc3c(OC)cc(C)[nH]c3=O)c3ccccc32)CC1 (centres undefined) | inactive | –
3 | N#Cc1cc2cc(CN3CCC(Nc4ncnc5sc(CC(F)(F)F)cc45)CC3)c(O)cc2n1Cc1cn[nH]c1 | – | 20.9 µM (active)
4 | CCn1c(N)c(C(=O)NC)c(=O)c2ccc(C#CC(C)(O)COC)nc21 (centres undefined) | inactive | –
5 | CC[C@H](C)[C@@H]([C@@H](CC(=O)N1CCC[C@H]1[C@H](OC)[C@@H](C)C(=O)N[C@@H](Cc1ccccc1)c1nccs1)OC)N(C)C(=O)[C@@H](NC(=O)[C@H](C(C)C)N(C)C)C(C)C | – | 0.00417 µM (active)
6 | N#Cc1cccnc1N1CCN(C(=O)c2cccc(Cc3n[nH]c(=O)c4ccccc34)c2)CC1 | inactive | –
7 | CC[C@@]1(O)C(=O)OCc2c1cc1n(c2=O)Cc2c-1nc1ccccc1c2CCNC(C)C | inactive | –
8 | CC(C)(c1ccc(OCC(O)CO)cc1)c1ccc(OCC(O)CCl)cc1 (centres undefined) | inactive | –
9 | O=C(Nc1ccnc(NC(=O)C2CC2)c1)c1c(Cl)cccc1Cl | – | 7.42 µM (active)
10 | Cc1cc(CS(=O)(=O)c2ccccc2)cc(OCc2ccc(CN3CCC[C@@H]3CO)cc2)c1 | inactive | –
11 | CSc1ccc(C(=O)/C=C/c2cc(C)c(OC(C)(C)C(=O)O)c(C)c2)cc1 | inactive | –
12 | O=C(/C=C/c1ccc(Cl)cc1)N1CCC2(CC1)CN(Cc1ccc(Cl)c(Cl)c1)C(=O)O2 | inactive | –
13 | O=C(CCNC(=O)c1ccc(OC(F)(F)F)cc1)N[C@@H]1CCCc2ccccc21 | inactive | –
14 | COc1cccc(Nc2ncnn3ccc(CN4CC[C@@H](N)[C@H](O)C4)c23)c1 | inactive | –
15 | CCCOc1ccc(CCc2nc3cc(-c4c(C)noc4C)ccc3n2CCN2CCOCC2)cc1 | inactive | –
16 | COc1ccc(Cl)c(Nc2ncnc3cc(OCC4CCN(C)CC4)c(OC)cc23)c1 | inactive | –
17 | Cc1onc(-c2ccc(F)cc2)c1COc1ccc(C(=O)N2CCS(=O)(=O)CC2)cn1 | inactive | –
18 | COc1cc2c3c(n(CCCN4CCOCC4)c(=O)c2cc1OC)-c1cc2c(cc1C3=O)OCO2 | inactive | –
19 | C[C@@H](O)[C@@H](C)Oc1nc(Nc2ccc(S(=N)(=O)C3CC3)cc2)ncc1C(F)(F)F (some centres undefined) | inactive | –

Row | Compound | outcome | IC50
20 | NC(=O)c1cc(F)cc2c1C(=O)N(C1CCN(C3CCC(F)(F)CC3)CC1)C2 | inactive | –
21 | CN1C[C@@H]2c3ccccc3Oc3ccc(Cl)cc3[C@H]2C1 | inactive | –
22 | C=C1CCC[C@]2(C)C=C3OC(=O)C(C)=C3C[C@@H]12 | inactive | –
23 | Nc1nc(OCc2cc(Br)cs2)c2[nH]cnc2n1 | inactive | –
24 | COC(=O)C1=C(C)NC(c2ncc(F)cc2F)=N[C@@H]1c1ccc(F)cc1Cl | inactive | –
25 | C[C@@H]1CC(=O)Nc2cccc(-c3ccc4c(c3)c(-c3cnn(C)c3)nn4C)c2N1 | inactive | –
26 | CC[C@H](Nc1ncnc2nc[nH]c12)c1oc2ccccc2c(=O)c1-c1cccc(F)c1 | inactive | –
27 | NS(=O)(=O)c1ccc(Cc2c(-c3cccc(-c4ccccc4)c3)nn(-c3nc(C(=O)O)cs3)c2CC2CC2)cc1 | inactive | –
28 | Cc1noc2c1-c1ccccc1C(c1ccc(Cl)cc1)=N[C@H]2CC(N)=O | inactive | –
29 | COc1cc(C(N)=O)ccc1NC(=O)[C@@H]1N[C@@H](CC(C)(C)C)[C@@]2(C(=O)Nc3cc(Cl)ccc32)[C@H]1c1cccc(Cl)c1F | – | 16.6 µM (active)
30 | CC(C)NCCCn1c(Sc2cc(Cl)cc(Cl)c2)nc2c(N)ncnc21 | inactive | –
31 | CNC(=O)c1cc(Oc2ccc3nc(N[C@@H]4CCCC[C@H]4O)sc3c2)ccn1 | inactive | –
32 | O=C(NO)C1(CS(=O)(=O)c2ccc(Oc3ccc(Cl)cc3)cc2)CCOCC1 | inactive | –
33 | CNc1ncc2cc(-c3cc(NC(=O)NCCC(C)(C)C)c(F)cc3C)c(C)nc2n1 | inactive | –
34 | COCCOC(=O)N1CCN(S(=O)(=O)c2cc(F)c(Oc3ccc(Cl)cc3)c(F)c2)C(C(=O)NO)C1 (centres undefined) | – | 20.9 µM (active)
35 | Cn1ncnc1[C@H]1c2n[nH]c(=O)c3cc(F)cc(c23)N[C@@H]1c1ccc(F)cc1 | inactive | –
36 | C[C@H]1C[C@@H](n2c(Nc3ccc(OC(F)(F)F)cc3)nc3cc(CCC(=O)O)ccc32)CC(C)(C)C1 | inactive | –
37 | CC(=O)C1CCC2C3CCC4=CC(=O)CCC4(C)C3CCC12C (centres undefined) | inactive | –
38 | CN(C)CCN1C(=O)c2cccc3cc(NC(N)=O)cc(c23)C1=O | inactive | –

Assay: viability loss with induced miR-34 in A549 – imaging, A549 dox-inducible miR-34, nuclei and caspase counts, primary screen (AID 1347080;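 active = compounds whose cell count with miR-34 switched on is under 0.7 times the count with it off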)
Settings: A549 miR-34 inducible, Hoechst nuclei count, 48 h; stronger effect = lower value; cell number ratio, induced over uninduced

Row | Compound | fold change
39 | Cc1cccc(-c2nn3c(c2-c2ccnc4ccc(C(N)=O)cc24)CCC3)n1 | 0.932 (inactive)
40 | CN1C[C@@H]2c3ccccc3Oc3ccc(Cl)cc3[C@H]2C1 | 0.885 (inactive)
41 | Nc1nc(OCc2cc(Br)cs2)c2[nH]cnc2n1 | 0.799 (inactive)

Same assay, conditions: A549 miR-34 inducible, Hoechst nuclei count, 48 h; measured here: relative caspase fold change +Dox/-Dox

Row | Compound | fold change
42 | Cc1cccc(-c2nn3c(c2-c2ccnc4ccc(C(N)=O)cc24)CCC3)n1 | 0.899
43 | CN1C[C@@H]2c3ccccc3Oc3ccc(Cl)cc3[C@H]2C1 | 1.23
44 | Nc1nc(OCc2cc(Br)cs2)c2[nH]cnc2n1 | 0.415
